Test results taken from the supplement of paper PMC3334620.
The full ranking holds about 33,000 sequences; the median of “E-score (-0.5 to 0.5)” is about -0.017, and the highest 2% start at about 0.3. What follows is part of a selection rich in the highest values, with near analogues and random picks from the rest.

Biological target: T1, Sut1 (UniProt P53032)
T1 sequence: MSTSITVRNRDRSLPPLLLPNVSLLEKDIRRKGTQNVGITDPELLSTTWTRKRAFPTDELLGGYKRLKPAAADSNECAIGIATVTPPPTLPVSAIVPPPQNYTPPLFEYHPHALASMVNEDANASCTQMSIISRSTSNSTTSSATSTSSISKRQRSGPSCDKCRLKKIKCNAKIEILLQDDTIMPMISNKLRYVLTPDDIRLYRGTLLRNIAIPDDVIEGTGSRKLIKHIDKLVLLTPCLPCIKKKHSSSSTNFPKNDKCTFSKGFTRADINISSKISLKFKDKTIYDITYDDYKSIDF
Test: PBM E-score (8-mer binding enrichment) (E-score (-0.5 to 0.5)); higher = stronger / more preferred TF binding
Details: protein concentration: 200 nM; construct: GST-full length
Procedure: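 Universal 'all 10-mer' protein binding microarrays (Agilent AMADID 015681) probed with GST-tagged S. cerevisiae TFs (full-length or DBD) made by in vitro transcription/translation (PURExpress), about 100-200 nM. Bound TF was detected with fluorescent anti-GST. Each ungapped 8-mer (which stands for itself and its reverse complement) is scored by the PBM enrichment score (E-score), a modified Wilcoxon-Mann-Whitney statistic from -0.5 to +0.5, computed with the Universal PBM Analysis Suite. Scale: above 0.35 generally sequence-specific binding.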

Row | Sequence | PBM E-score
1 | GGCTTACA | 0.0643
2 | AACAGAAT | 0.0169
3 | GGCTGTAC | -0.0774
4 | AACACCGG | 0.301
5 | AAAACTGG | 0.149
6 | CTATAAAA | 0.183
7 | GTCCGTTA | 0.376
8 | AGGCTGTG | -0.0562
9 | CTCTCCCC | -0.259
10 | CTAACTAA | 0.142
11 | ACTAGGCC | -0.243
12 | CACCGGGA | -0.0737
13 | GATGCTCC | 0.17
14 | CACTATCA | -0.0232
15 | ATTAATTG | 0.187
16 | AAGAGCGG | 0.0491
17 | CCATCAGA | -0.213
18 | CGTAGGCA | -0.169
19 | ATTTTGTG | 0.239
20 | CCCAAACA | 0.00961
21 | ACATTGGC | -0.21
22 | ATTCGGAG | 0.432
23 | CATCGGAG | 0.435
24 | CTCCAAAG | 0.0263
25 | AGAACAGC | -0.0298

Row | Sequence | PBM E-score
26 | CCACGGAC | 0.202
27 | ATAATTTA | 0.337
28 | CGCCGGGA | -0.203
29 | CGTACTCA | 0.0162
30 | CCTAGCCC | -0.128
31 | CGGATGCA | -0.0215
32 | AACCGTCA | -0.0173
33 | CGGATAAA | 0.341
34 | TGTCTCAA | -0.115
35 | AGAATCCG | 0.00193
36 | TAAAAATA | 0.249
37 | GACTCCAC | 0.0104
38 | ACGCTAAC | -0.22
39 | TATATTGA | 0.332
40 | ATTTTAAA | 0.307
41 | ATACAATC | 0.236
42 | ATGTCCGC | 0.282
43 | TCACCGCA | -0.0955
44 | GAATTCAC | 0.0262
45 | CTATATAG | 0.0328
46 | CGTAATAA | 0.0956
47 | AAGGTCTC | -0.0653
48 | ACGGAAAG | 0.25
49 | ATTTCCGC | 0.156
50 | AAAACTCC | 0.356

Row | Sequence | PBM E-score
51 | ACCGGCGA | -0.0414
52 | AATGTATA | 0.298
53 | ATCCTTCG | 0.0447
54 | CACCGGAA | 0.361
55 | GTCCGCGA | 0.347
56 | GTAAACGA | -0.0179
57 | AAAATCGC | 0.159
58 | GTCCGTGA | 0.251
59 | CAGGTCCA | -0.231
60 | ATTAACAA | 0.199
61 | ACCTGAGA | -0.0623
62 | TCTCTGAA | -0.135
63 | CAGGCTCA | -0.214
64 | CTTGAACA | 0.0785
65 | CCTCGGAC | 0.412
66 | CTGGATTA | 0.0735
67 | AGCGTAGC | -0.0963
68 | CAGCCCGA | -0.211
69 | AAATTTTA | 0.125
70 | CGCAATGA | -0.0747
71 | GTCCGCTA | 0.258
72 | ATTCCGTC | 0.143
73 | GTCCGCAC | 0.247
74 | AAATATGC | 0.054
75 | CCCGGAAA | 0.234

Row | Sequence | PBM E-score
76 | TCGGAGCA | 0.3
77 | AGCTCCTC | -0.098
78 | GAGTCCAC | -0.108
79 | ACAGCAAA | 0.127
80 | AATCAGAT | 0.0945
81 | CCGAAAAA | 0.352
82 | GATAAACA | 0.203
83 | CGTAGCAG | -0.128
84 | CCACTCCG | 0.444
85 | TACTTACA | 0.115
86 | CAGAAGGG | -0.238
87 | CAAGCGGC | -0.0127
88 | ATAAATTG | 0.268
89 | AGAAATTA | 0.335
90 | AAACGCGC | -0.123
91 | TTATAAAA | 0.314
92 | CCGGTCAG | -0.0559
93 | ATTTCCGG | 0.325
94 | ATATGCAG | -0.134
95 | GTCCTACA | -0.0165
96 | GTAGACAA | 0.157
97 | AGTAAACG | -0.0776
98 | GACTTCGC | 0.0243
99 | ATGAACCC | 0.00896
100 | TAAAACAA | 0.207

Row | Sequence | PBM E-score
101 | GAGCTAAA | 0.106
102 | AACCCCGG | 0.438
103 | AAAACTAA | 0.353
104 | ACTCGGAA | 0.323
105 | CGGAGCCA | 0.294
106 | CTATAACC | -0.00144
107 | GGTCGGAC | 0.259
108 | GATGGTGC | -0.409
109 | GTTCCGGA | 0.342
110 | ATCGCTGC | -0.111
111 | ACACCGCA | 0.0401
112 | GTCGCGCA | 0.0446
113 | ATCCGGTA | 0.135
114 | CCCAAACC | -0.0698
115 | AGGACCTA | -0.0435
116 | ACCGAACA | 0.121
117 | AGAACTCT | 0.07
118 | ACGAGGTG | -0.21
119 | CCACCCAG | -0.129
120 | TAATTTCA | 0.346
121 | GCCCGCAA | -0.0979
122 | GTAACGGA | 0.329
123 | GAATAGGC | -0.0173
124 | CTATCCAA | 0.057
125 | ATACCGGG | 0.0371

Row | Sequence | PBM E-score
126 | ATCCTCAT | -0.0846
127 | GAGTTGTA | 0.317
128 | CACTATAA | -0.0412
129 | AAATTGCA | -0.0262
130 | GCGACTTA | -0.106
131 | ACAACTCC | 0.431
132 | AATCTCCT | 0.147
133 | AGGGACTC | -0.186
134 | AATTCGGA | 0.396
135 | GTCCGATA | 0.362
136 | CATCTAAG | -0.107
137 | AATTCCCT | -0.0468
138 | ATTCCGAG | 0.341
139 | AATTGACC | 0.0635
140 | ATCAGTTA | 0.204
141 | CGTACTAC | 0.0559
142 | AACCGGCC | -0.0986
143 | AATTCCCA | 0.0113
144 | AACTAACT | 0.175
145 | AACGGACT | 0.444
146 | CGATACTA | 0.193
147 | AAGAGTCG | 0.00242
148 | CATCGGTC | -0.106
149 | ATCCGGGA | 0.0768
150 | TAGTTAGA | 0.169

Row | Sequence | PBM E-score
151 | ATTACTTA | 0.327
152 | CCGGGTAA | 0.136
153 | GAATTGTA | 0.128
154 | GGCTTTAC | 0.113
155 | GATCCGGA | 0.324
156 | CAATGATA | 0.144
157 | ACACGGAT | 0.0295
158 | CAAGGGGA | -0.185
159 | ATTTCGGC | 0.0959
160 | CCCTCCGA | 0.0492
161 | TCACCGAA | 0.155
162 | GACCGGGA | -0.0471
163 | AAAACGCA | -0.0411
164 | CACAGTAC | -0.0582
165 | ATGTAGTC | 0.18
166 | ACCACTCA | -0.156
167 | AACCCTAC | -0.287
168 | AGTCTCCG | 0.316
169 | GTATATAC | 0.316
170 | GGCCCGCA | -0.113
171 | AATTGTAC | 0.146
172 | TCCGAGGA | 0.34
173 | CGACACTC | 0.0434
174 | AGGACCTC | -0.0609
175 | AATAATTC | 0.268
